Test results taken from PubChem BioAssay AID686979 (National Center for Advancing Translational Sciences (NCATS), 2013).
Values joined by “and” are separate entries in the source; they are usually repeats but may differ in a detail not shown here. Equal values may be shown once. Screen size: about 420,000 compounds; about 50,000 (12%) were called active. Entries that show only a call come without a potency. About 26% were inconclusive and are not listed. The sample holds actives, similar compounds and a random draw of the others, so the mix is not that of the screen. Calls come from the whole dose curve; as a rule, active = well fitted inhibition curve with a large enough effect; inconclusive = small, poorly fitted or top-dose-only effect; inactive = flat fitted curve, though single readings scatter.

experiment: qHTS for Inhibitors of human tyrosyl-DNA phosphodiesterase 1 (TDP1): qHTS in cells in presence of CPT; details: chicken DT40 Tdp1-/-;hTDP1 cells + 20 nM CPT, ATP luminescence, 48 h; series mostly up to 46.2 µM; note: nearly all actives have a fitted effect of over 55% in size
Description: Human tyrosyl-DNA phosphodiesterase 1 (TDP1) is a novel repair gene, and we propose to use it as a new target for anticancer drug development. TDP1 is not an essential protein, but under treatment with topoisomerase I poison (camptothecin: CPT), TDP1 works as a critical factor for cell survival. To directly identify novel TDP1 inhibitors active in a cellular environment, we have knocked-out the Tdp1 gene in chicken DT40 cells (Tdp1-/-) and generated a complemented counterpart cells that contains a stable transfection of the human TDP1 gene (Tdp1-/-;hTDP1 cells). For the primary screen, Tdp1-/-;hTDP1 cells will be exposed to small molecules in the presence or absence of CPT, and their growth kinetics will be evaluated after 48 hours by measuring ATP activity. […] The hit compounds will then be evaluated in the presence or absence of CPT using Tdp1-/- cells. […] In tertiary assays, biochemical gel-based assays will be used to assess whether the hit compounds specifically target TDP1. To this end, we have screened this cell line against the MLSMR in two primary screens. In one screen we add CPT and in the other we screen in the absence of CPT; this AID represents the screen where CPT was present. NIH Chemical Genomics Center [NCGC] NIH Molecular Libraries Probe Centers Network [MLPCN] MLPCN Grant: MH095538 Assay Submitter (PI): Yves Pommier, NCI
DT40-hTDP1 cells with 20 nM Camptothecin (add 20 microL of 1 mM CPT stock in 1 L of cell culture medium) were dispensed at 400 cells/5microL/well in tissue culture treated 1536-well white wall/solid bottom assay plates (Greiner Bio-One North America, NC, U.S.A.) using a Multidrop Combi 8 channel dispenser (Thermo Fisher, Waltham, MA, USA). 23 nL compounds and controls were transferred using the pin tool (Kalypsys, San Diego, CA, USA) to the assay plates. The assay plates were then incubated at 37 masculineC for a minimum 48 hr. Three microL of Cell Titer Glo solution was added to the plates and incubated at RT in dark for 30 min. Luminescence was read using ViewLux (Perkin Elmer) with 1 sec exposure slow speed, high gain and 2x binning.
Potency is the fitted concentration of half-maximal effect.

Structure (SMILES)	Potency
CC(C(=O)NCCc1ccc(S(N)(=O)=O)cc1)N1C(=O)CC(C)(C)Sc2ccccc21 (stereo unspecified)	inactive
COc1ccccc1OCc1nnc(SCC(N)=O)n1-c1ccccc1	inactive
COc1ccc(CCNC(=O)CC2SC(=Nc3cc(C)cc(C)c3)NC2=O)cc1OC (stereo unspecified)	inactive
COC(=O)c1ccc(/C=C/c2c(-c3ccc(OC)cc3)sc3ccccc23)cc1	14.6 µM (active)
CN(C)CCCNC(=S)NCc1ccc(Cl)cc1	inactive
COCc1[nH][nH]c(=O)c1C=Nc1ccc(F)cc1F	inactive
COC(=O)c1ccc(/C=N/N2C(C)CCCC2C)cc1 (stereo unspecified)	inactive
CC(=O)c1ccc(S(=O)(=O)N2CCC3(CC2)OCCO3)cc1	inactive
CC1CCCCN1CCCNC(=O)Cn1ncc2c([nH]c3ccccc32)c1=O (stereo unspecified)	inactive
COc1cc(/C=C2/C(=O)NN(c3ccc(F)cc3)C2=O)cc([N+](=O)[O-])c1O	inactive
COc1ccccc1CN1CCN(Cc2cc(OC)c(OC)cc2OC)CC1	inactive
CCOC(=O)c1cnc(-n2nc(C)cc2C)nc1Nc1cccc(C(C)=O)c1	16.4 µM (active)
O=C(NNC(=O)C1CCC1)c1ccccc1	inactive
Nc1ncnc2c1ncn2C1CC(O)C(CO)O1 (stereo unspecified)	1.16 µM (active)
COc1ccc(Nc2ncc(C(=O)N3CCN(c4ccccc4OC)CC3)c3ccccc23)cc1	29.1 µM (active) and 13 µM (active)
COc1ccccc1-n1cn[nH]c1=S	29.1 µM (active)

Structure (SMILES)	Potency
COc1ccccc1C(=O)N/C(=C/c1ccco1)C(=O)Nc1ccc(C(=O)O)cc1	inactive
C#CCOCCOCCOCCNc1nc(N2CCN(C(=O)Cn3cc(CCO)nn3)CC2)nc(N2CCN(C(=O)[C@H](CCCCN)n3cc(CCCC)nn3)CC2)n1	inactive
Cc1cccc(C)c1N1C(=O)CN(Cc2ccccc2)C1=S	inactive
Cc1cn(C)c(CC(=O)NCc2ccccc2)c1C(=O)O	inactive
CN(c1ccccc1)c1nc(N)c([N+](=O)[O-])c(NCc2ccco2)n1	inactive
Cc1cccc(C)c1NC(=O)CNC(=O)c1c(C)nn(-c2ccccc2)c1C	inactive
CN(CC(=O)Nc1ccc(OC(F)(F)F)cc1)C(=O)C1CCC1	inactive
Cc1ccnc(NC(=O)CCNS(=O)(=O)c2ccc(C)c(C)c2)c1	inactive
O=C(CCNS(=O)(=O)c1ccccc1)NCCCc1ccccc1	inactive
Cc1ccc(CN2CCN(/N=C/c3cccnc3)CC2)c(C)c1	inactive
CC(=O)c1ccc(S(=O)(=O)N2CCC(Oc3ccc(-n4cnnn4)cc3)CC2)cc1	inactive
O=C1NCCn2nc3ccccc3c21	inactive
O=[N+]([O-])c1cccc(S(=O)(=O)NCc2ccccn2)c1	inactive
COc1ccccc1-c1nc(NCc2cccs2)c2ccccc2n1	16.4 µM (active)
COc1cc(CN2CCCC(C(=O)c3ccc(SC)cc3)C2)cc(Cl)c1O (stereo unspecified)	11.6 µM (active)
